KDM5B inh = KDM5B demethylase inhibition; KDM5B demethylase, FDH-coupled NADH fluorescence (FDH is formaldehyde dehydrogenase); Potency, µM (doses to about 57.7 µM), usual class: inhibitors; 2.6% of 220,000 active; active = well fitted inhibition curve with a large enough effect; also: 0% is about no effect; nearly all actives have a fitted effect of over 70% in size
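Measured: NADH fluorescence change, 30 min, RT. System: KDM5BΔAP 200 nM final, H3K4me3 peptide, α-KG, Fe(II), ascorbate, NAD⁺ plus FDH, pH 7.5 HEPES. Compounds: titrated, 10 min pre-incubation with enzyme.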
* marks the source's active call; other numbers are inactive results; i = inactive; ! = not confirmed by another sample. Many of the other results were omitted from the sample, so hits are more common in it than they were. Potency is read from the fitted curve at half-maximal effect.

SMILES	KDM5B inh
O=C(CSc1nc2c(c(-c3cccs3)n1)CCCC2)Nc1cc(Cl)cc(Cl)c1	i
Nc1cc(N)nc(SCCC(=O)Nc2ccc(Br)cc2F)n1	i
Cc1ccc(-c2cc3c(=O)n(CC(=O)Nc4ccc(F)cc4C)ccn3n2)cc1	i
CCc1cccc(NC(=O)Cn2c(-c3cccc(Cl)c3)nc(C)c(CCO)c2=O)c1	i
CCCCCn1c(Sc2ccc(C)cc2)nc2c1c(=O)[nH]c(=O)n2C	i
COc1ccc(Nc2ncncc2-c2nc(-c3ccccc3)no2)cc1F	i
Cc1ccc(Oc2ccc(NC(=O)C3(C#N)CCCC3)cc2)cc1	i
COc1ccc(C(=O)N2CCC(N3CCNC3=O)CC2)cc1	89.1µM*
CO[C@H]1C(=O)N(C2CCN(C(=O)c3cc4ccccc4[nH]3)CC2)[C@H]1c1ccncc1	i
Cn1cccc1C(=O)N1CCCN(S(=O)(=O)c2ccccc2)CCC(=O)NCC1	i
Cc1c(O)ccc2c(=O)c(-c3cnn(-c4ccccc4)c3)c(C(F)(F)F)oc12	i
CC(C)c1noc(-c2ccn3c(CNC(=O)c4ccco4)nnc3c2)n1	28.2µM*
CCOc1ccc(S(=O)(=O)NCCO)c2ccccc12	i
C=CCNC(=O)COC(=O)c1cc(-c2ccc(Cl)s2)nc2ccccc12	i
O=C1[C@@H]2C[C@@H](O)CN2C2(CN(Cc3c[nH]c4ccccc34)C2)C(=O)N1Cc1cccc(Cl)c1	i
COc1ccc(OC)c(CNC(=O)c2nccnc2N)c1	i
COc1ccc(C(=O)C(C)Cl)cc1 (centres undefined)	i
CNC(=O)c1ccc(CN(C(=O)NCC(F)(F)F)C2CC2)cc1	i
COCCNC(=O)c1nc(-c2cccc(C(F)(F)F)c2)c2cnccn12	25.1µM*
COc1ccc(-c2cccc(CCOc3cnc4c(ccn4CC(=O)O)c3)c2)c(C)c1	39.8µM*
CC(C)C[C@H](CO)NC(=O)C[C@@H]1c2nc(NC(=O)c3c(F)cccc3F)sc2C[C@@H]2[C@](C)(CO)[C@H](O)CC[C@]21C	i
Cc1[nH]c2ccc(C(=O)NCCOc3ccccc3)cc2c1C	i
CN(C)c1cccc(-c2cnc(Nc3ccc4c(c3)OCCO4)c3c2CCO3)c1	14.1µM*
CCN(CC)CCNc1nc(C23CC4CC(CC(C4)C2)C3)cs1	i
CCCC(=O)N1Cc2ccccc2CC2(CCCCN2CC)C1 (centres undefined)	56.2µM*
SMILES	KDM5B inh
CCCCCC(=O)N[C@@H](Cn1ccc(=O)[nH]c1=O)C(=O)O	i
CCOC(=O)c1cnc2ccccc2c1N(C)CC(=O)N(C)C	i
CC(=O)c1c(C)[nH]c(C(=O)/C(C#N)=C\c2ccc(F)cc2)c1C	i
CC1(C)CC(=O)C2=C(C1)OC(N)=C(C#N)C2c1ccc(C2C(C#N)=C(N)OC3=C2C(=O)CC(C)(C)C3)cc1 (centres undefined)	i
COCCNC(=O)c1ccc2c(c1)N(Cc1ccc(C(F)(F)F)cc1)C(=O)c1ccccc1S2	i
COc1ccc(-n2c(SCC(=O)Nc3cccc(C#N)c3)nnc2-c2ccccc2OC)cc1	i
O=C(NCc1nnc2ccc(-c3ccc(Cl)cc3)nn12)c1ccc(F)c(F)c1	31.6µM*
CC(=O)c1c(C)nn(CC(=O)NC2CC(c3nnc(CN(C)C)n3C)C2)c1C (centres undefined)	i
O=C(CCc1c[nH]c2ccccc12)NC12CC3CC(CC(C3)C1)C2	i
CCc1nn2c(-c3ccccc3OC)ccnc2c1-c1ccc(F)cc1	i
c1cc(-c2nc(-c3ccc4c(c3)OCCCO4)cs2)cs1	i
COc1cc(Cl)ccc1C(=O)NCc1nnc2c(-c3nc(C4CC4)no3)cccn12	i
CNC(=O)C(C)NC(=O)c1cccc(Cl)c1Cl (centres undefined)	i
CC(NC(=O)c1ccc(OC2CCN(S(=O)(=O)N(C)C)CC2)cc1)c1cccs1 (centres undefined)	i
CC(C)(C)CC(=O)N1CC[C@H]2CC(=O)N(Cc3cccnc3)CC[C@H]2C1	i
CC(CC(=O)Nc1ccc(Cl)cc1)n1ccnc1 (centres undefined)	i
CCC(=O)Nc1c(-c2cc(=O)oc3c(C)cc(C)cc23)oc2ccccc12	i
COCCOCC(=O)N1CC(Oc2ccccc2-c2nc(C3CC3)no2)C1	i
Cc1cc2nc(CSc3nc4ccc(NC(=O)Cc5ccccc5)cc4s3)cc(=O)n2o1	i
COc1ccc(-c2nn3c(c2C)NC(=O)CC3C(=O)Nc2ccc(C)cc2)cc1 (centres undefined)	i
CC(C)CCN(C1CCOCC1)C1CCN(S(=O)(=O)c2cccnc2)CC1	i
CN1CC2(CCN(C(=O)Cc3cccc(F)c3)CC2)CC1C(=O)N1CCOCC1 (centres undefined)	i
O=C(O)c1ccc(-c2nc3ncccc3[nH]2)cc1	28.2µM*!
O=C(NCc1cccc(F)c1)c1nc2c(o1)CCN(Cc1cccc(Cl)c1)CC2	35.5µM*
Cc1ccc(C(=O)NCCc2nc3cc(NC(=O)C4CCCCC4)ccc3n2C)cc1F	i
SMILES	KDM5B inh
N#C/C(=C/c1ccccc1OCc1ccccc1Cl)c1nc2ccccc2s1	i
COc1ccc(CCN(C)Cc2nc(-c3ccccn3)no2)cc1OC	i
CC(CCc1ccccc1)NC(=S)NC1CC2CCC1C2 (centres undefined)	i
CC(C)c1nc2cc(NC(=O)Cn3cnc4ccccc4c3=O)ccc2o1	i
CCc1cccc(NC(=O)Cn2ccn3nc(-c4ccc(F)cc4)c(CO)c3c2=O)c1	i
COc1ccc(C2CC(c3ccccc3NS(C)(=O)=O)=NN2C(=O)c2cccs2)cc1 (centres undefined)	i
Cc1ccc(CNC2c3ccccc3-c3ccccc32)cc1	i
O=C(NCc1c[nH]c2ncccc12)c1ccccc1Cl	i
CC/C(C)=N/NC(=O)C1CC1	i
CSc1ccc(NC(=O)Cc2cccs2)cc1	i
CN(c1ccccc1)c1ccc2nnc(-c3cc(C(=O)NCc4cccnc4)ccn3)n2n1	35.5µM*
Cn1ccc(NC(=O)C2(C)CN(Cc3ccccc3)Cc3ccc(N4CCOCC4)nc32)n1 (centres undefined)	11.2µM*
COc1cc(OC)c(C(=O)Nc2ccc3nc(N4CCCC4)sc3c2)cc1OC	i
CC(C(=O)NCc1ccccc1Cl)N(c1ccccc1)S(C)(=O)=O (centres undefined)	i
CC1(C(=O)NC2CCOCC2)CCCc2cnc(Nc3ccccc3)nc21 (centres undefined)	i
COc1ccc(C2(C(=O)N3CCC4(CC3)C(OC)CN4c3cccc(F)c3)CC2)cc1 (centres undefined)	i
Cc1nn(CC(=O)NCc2cccnc2)c(=O)c2nc(-c3ccccc3)sc12	28.2µM*
COC(=O)c1cc(NC(=O)CC23CC4CC(CC(C4)C2)C3)cc(C(=O)OC)c1	i
Cc1ncsc1C(=O)N1CCC2(CC1)OC(=O)N(Cc1ccccc1F)C2(C)c1ccccc1 (centres undefined)	i
O=C(NCC1(COc2cccnc2)C[C@@H](O)[C@@H](O)C1)c1cnccn1 (some centres undefined)	i
COc1ccc(-c2ccc3ncc(Nc4cccc(O)c4)n3n2)cc1OC	i

Screens from PubChem.
